Screening data as filed in PubChem BioAssay.
FAS-TE inh: FAS thioesterase (human) inhibition. inhibition, % at 15 µM. P49327. hit rate 0.67% among 360,000. AID 602261. recombinant FAS-TE, OMFH fluorogenic substrate, fluorescence endpoint;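 active means compounds whose normalised, plate-corrected inhibition of enzyme fluorescence in the single-dose primary screen is 50% or more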;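 further: 0% = DMSO with enzyme and 100% = substrate without enzyme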
ADAM17 inh: ADAM17 inhibition, QFRET primary screen; P78536; recombinant ADAM17, EDANS/DABCYL FRET peptide cleavage; inhibition, % at 6.95 µM; hit rate 0.83% among 370,000; AID 720648;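 active means inhibition above the mean of compounds lying between control limits plus 3 SD, set per campaign, cut at about 8.5% in these data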;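 further: 0% = DMSO-only wells as the low control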
aDG glyco up: alpha-DG glycosylation activation; Pro5-aDG cells, alpha-DG glycosylation AlphaScreen (IIH6); 0% Pro5, 100% B10-LARGE cell signal; activation, % at 10 µM; hit rate 0.22% among 360,000;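 active means activation of at least 8% versus controls, or a plate z-score of at least 8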;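 further: Pro5 are CHO cells carrying HIG-tagged alpha-DG that lacks glycosylation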
ADAM10 inh: inhibits human ADAM10; O14672; recombinant ADAM10, EDANS/DABCYL FRET peptide cleavage, 3 h; inhibition, % at 7 µM; hit rate 0.62% among 370,000; AID 720582;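 active means inhibition above a per-campaign cutoff equal to the mean of compounds falling between control-based bounds plus 3 SD, cut at about 20% in these data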;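 further: 0% = DMSO wells while the 100% control is not disclosed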
Target sequence (O14672 214-748 limits assumed): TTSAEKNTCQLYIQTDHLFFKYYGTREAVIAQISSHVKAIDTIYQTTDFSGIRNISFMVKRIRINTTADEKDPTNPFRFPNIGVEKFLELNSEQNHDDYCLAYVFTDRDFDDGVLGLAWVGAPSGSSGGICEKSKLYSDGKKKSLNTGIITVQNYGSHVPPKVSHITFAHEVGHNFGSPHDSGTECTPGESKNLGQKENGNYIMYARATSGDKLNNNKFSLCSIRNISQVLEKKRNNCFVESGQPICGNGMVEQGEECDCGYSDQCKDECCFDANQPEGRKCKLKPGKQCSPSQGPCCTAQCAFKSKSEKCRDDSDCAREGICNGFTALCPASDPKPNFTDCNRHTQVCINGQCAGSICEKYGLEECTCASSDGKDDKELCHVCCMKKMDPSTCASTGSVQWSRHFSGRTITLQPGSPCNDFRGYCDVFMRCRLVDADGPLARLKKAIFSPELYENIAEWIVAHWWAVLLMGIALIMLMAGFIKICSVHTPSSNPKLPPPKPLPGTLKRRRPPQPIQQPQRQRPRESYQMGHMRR
NR3A LBD binder: modulators (binders) of human NR3A ligand-binding domain; hit rate 2.5% among 340,000; NR3A LBD differential scanning fluorimetry, Tm shift; 0% = protein alone, 100% = glycine-bound protein; Tm shift relative to glycine control, % at 25 µM;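 active means melting temperature shift of at least 10% of the positive control shift, at one fixed dose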
ADAM10 confirm: human ADAM10 inhibition, confirmation; shares compounds with ADAM10 inh; ADAM10 QFRET peptide cleavage, EDANS fluorescence; inhibition, % at 6.95 µM; hit rate 1% among 2,100;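 active means inhibition above about 20% chosen separately for each screening run, limit read from the data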;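 further: 0% = DMSO wells and 100% = marimastat wells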
ADAM17 ctr: ADAM17 inhibition, counter-screen for ADAM10 exosite hits; inhibition, % at 6.95 µM; ADAM17 QFRET peptide cleavage, EDANS fluorescence; shares compounds with ADAM10 inh; hit rate 0.5% among 2,100;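 active means mean triplicate inhibition above the solvent-only control wells' mean plus 3 SD, cut at about 12% in these data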;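 further: 0% = DMSO wells and 100% = marimastat wells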
ADAM10 counter: counter-screen for ADAM17 exosite inhibitors: inhibitors of human ADAM10; AID 743256; hit rate 47% among 2,900; shares compounds with ADAM17 inh; recombinant ADAM10, EDANS/DABCYL FRET peptide cleavage, 3 h; inhibition, % at 6.95 µM;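 active means mean inhibition over the triplicate runs exceeds the activity threshold set in the earlier primary screen, cut at about 20% in these data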;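 further: 0% = DMSO wells and 100% = marimastat wells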
ADAM17 confirm: confirmation of inhibitors of human ADAM17; AID 743257; hit rate 65% among 2,900; inhibition, % at 6.95 µM; recombinant ADAM17, EDANS/DABCYL QFRET peptide cleavage; shares compounds with ADAM17 inh;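 active means mean inhibition across replicates above the hit cutoff set in the primary screen, cut at about 8.5% in these data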;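 further: 0% = DMSO wells and 100% = marimastat wells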
* hit, by the source's call; nt = no result given. In the library only some 4% were active in any assay of this set; here they are far more common.

SMILES | FAS-TE inh | ADAM17 inh | aDG glyco up | ADAM10 inh | NR3A LBD binder | ADAM10 confirm | ADAM17 ctr | ADAM10 counter | ADAM17 confirm
O=C(N/N=C/c1c[nH]c2ccccc12)c1ccn(Cc2ccc(Cl)cc2)n1 | 17 | -1 | 0 | 8 | 0 | nt | nt | nt | nt
CNC(=O)c1cc(Oc2ccc(NC(=O)Nc3ccc(Cl)c(C(F)(F)F)c3)cc2)ccn1 | 22 | 16* | 1 | 25* | 12* | 7 | 2 | 35* | 20*
CCOC(=O)c1ccc(NC(=O)N2CCN(S(C)(=O)=O)CC2)cc1 | -12 | 0 | 0 | 3 | 1 | nt | nt | nt | nt
C[C@H](NC(=O)c1nc[nH]c1C(=O)N[C@@H](Cc1ccccc1)C(=O)OC(C)(C)C)C(=O)OCc1ccccc1 | 20 | 10* | 2 | 25* | -12 | 9 | 4 | 38* | 25*
CN(Cc1ccccc1)c1ccc(C(CC(N)=O)NC(=O)c2ccc(Br)cc2)cc1[N+](=O)[O-] (stereo not given) | 20 | 15* | 0 | 38* | -3 | 6 | 1 | 21* | 13*
O=C1NC[C@@H](c2ccccc2)OC(=O)[C@@H](Cc2ccc(F)cc2)C/C=C\C[C@@H]1CC(=O)N(CCO)Cc1ccccc1 | 12 | 2 | 0 | 2 | -1 | nt | nt | nt | nt
Cc1ccc(NS(=O)(=O)c2ccc(C(=O)NCCCN3CCCC3=O)cc2)cc1C | -8 | 1 | 0 | -5 | 0 | nt | nt | nt | nt
Nc1cccc(Oc2c(F)c(F)c(Oc3cccc(N)c3)c(F)c2F)c1 | 34 | 9.2* | 0 | 23* | 23* | 4 | 1 | 41* | 20*
CC(C)NC(=O)Nc1ccc2c(c1)C(=O)N([C@H](C)CO)C[C@H](C)[C@@H](CN(C)S(=O)(=O)c1ccccc1)O2 | -3 | 1 | 0 | 11 | 0 | nt | nt | nt | nt
CNC(=S)N(CCc1c(C)[nH]c2ccc(C)cc12)Cc1cccs1 | 20 | 9.8* | 0 | 22* | 1 | 2 | 2 | 16 | 10*
Cc1ccc(CN2CCC[C@]3(N[C@H](c4ccc(C(F)(F)F)cc4)[C@@H]4C(=O)N(Cc5ccccc5)C(=O)[C@@H]43)C2=O)cc1 | 21 | 9.7* | 0 | 20* | nt | 2 | 1 | 38* | 22*
O=C1c2[nH]nc(-c3ccccc3O)c2C(c2cccc(Cl)c2)N1Cc1ccco1 (stereo not given) | -79 | 7 | 0 | 29* | -1 | 4 | 1 | nt | nt
O=C(CNc1cccc(S(=O)(=O)N2CCCCC2)c1)Nc1ccc(C(F)(F)F)cc1 | 14 | 10* | 0 | 28* | nt | 3 | 1 | 13 | 7
Cc1sc2nc(-c3ccco3)oc(=O)c2c1C | 29 | 0 | 0 | 10 | 0 | nt | nt | nt | nt
CCc1ccccc1NC(=S)NCCSc1ccc(Cl)cc1 | 34 | -1 | 1 | 8 | -1 | nt | nt | nt | nt
COC(=O)CSc1nc(N)nc(C)c1Cl | -4 | -2 | 0 | -10 | 0 | nt | nt | nt | nt
O=C(NC1CCCCC1)c1cc([N+](=O)[O-])ccc1N1CCCC1 | 46 | 2 | 0 | 0 | 2 | nt | nt | nt | nt
CCOc1ccc(CN2CCN(C3CCSCC3)CC2CCO)cc1 (stereo not given) | -6 | -4 | -1 | -11 | 0 | nt | nt | nt | nt
CN(C)c1ccc(/C=N/NC(=O)C2COc3ccccc3O2)o1 (stereo not given) | -9 | -6 | 0 | -12 | 0 | nt | nt | nt | nt
